KKLEB cytotox – cytotoxicity in KKLEB CF airway cells, primary screen, cytotoxicity control for CF NF-kB inhibitor project, cell-based, uHTS, fluorescence assay plates; AID 602141, 2011; 0.36% of 360,000 active; KKLEB CF airway cells viability, ATPlite luminescence, overnight; hits give low values; cells stimulated with P. aeruginosa culture filtrate; activity change (cytotoxicity), % at 5 µM;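 active means corrected activity change at or below -50% at 5 µM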
TROY NFkB inh – inhibitors of TROY-driven NF-kB signaling, primary screen, Q293 LMP1-TROYcd cells, NF-kB luciferase, uHTS. inhibition, % at 10 µM. AID 1347056, 2019. 0.98% of 360,000 active. Q293 LMP1-TROYcd NF-kB luciferase reporter, 4 h;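 active means compounds whose plate-normalised and pattern-corrected inhibition of the luciferase reporter signal at the single screening dose is 50% or more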
HIF-2a inh – HIF-2a reporter inhibitors, primary screen, luminescence, 786-0 RCC cells; 786-0 RCC cells HIF-2a reporter, luciferase luminescence, overnight; 0.72% of 360,000 active; AID 624352, 2012; inhibition, % at 18.8 µM;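 active means inhibition of the luminescence signal of 40% or more relative to plate controls, in a single-dose primary screen at 18.75 µM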
Peg3 promoter – Peg3 promoter-driven luciferase inhibitors, primary screen, cell-based, HeLa, luciferase luminescence; 1.7% of 360,000 active; inhibition, % at 20 µM; HeLa PEG-Prom luciferase reporter, overnight; AID 588405, 2011;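 active means inhibition of at least 50% at 20 µM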
TWEAK-Fn14 inh – inhibitors of TWEAK-Fn14 signaling, primary screen, luciferase reporter cells, uHTS | TWEAK-stimulated Fn14 reporter cells, luciferase luminescence, 8 h | inhibition, % at 10 µM | 2% of 360,000 active | AID 1159606, 2016; in the data active means inhibition above about 50%
CF NFkB block – inhibitors of PAF-induced NF-kB signaling, primary screen, cell-based, GFP fluorescence, uHTS; KKLEB NF-kB-GFP reporter, GFP fluorescence overnight; inhibition, % at 5 µM; 0.86% of 360,000 active; AID 588850, 2011;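 active means at least 50% inhibition at 5 µM, scaled per plate between neutral and stimulator controls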;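 further: PAF is a Pseudomonas aeruginosa culture filtrate used as stimulus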
CF NFkB inh conf – inhibitors of PAF-induced NF-kB signaling, retest, confirmation, cell-based, GFP fluorescence, single concentration. AID 602472, 2012. KKLEB CF airway cells, overnight. 64% of 1,300 active. inhibition, % at 5 µM. shares compounds with CF NFkB block; in the data active means inhibition above about 40%;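 further: stimulus PAF is a Pseudomonas aeruginosa filtrate and not platelet activating factor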
Numbers stand for hits; i = inactive; nt = no result shown. Hits are enriched below; roughly 4% of the tested compounds scored in any of these assays.

SMILES	KKLEB cytotox	TROY NFkB inh	HIF-2a inh	Peg3 promoter	TWEAK-Fn14 inh	CF NFkB block	CF NFkB inh conf
CCC1(O)CC2CN(CCc3c([nH]c4ccccc34)C(C(=O)OC)(c3cc4c(cc3OC)N(C=O)C3C(O)(C(=O)OC)C(OC(C)=O)C5(CC)C=CCN6CCC43C65)C2)C1 (centres undefined)	i	i	i	i	i	58	92
Cc1cc(NC(=O)COc2coc(CN3CCN(c4ccccc4F)CC3)cc2=O)no1	i	i	i	i	i	i	nt
Oc1ccc(C[C@H]2CNC(=S)N2CC2CCCN2C[C@H](Cc2ccc(O)cc2)N2C[C@H](Cc3ccc(O)cc3)N(CC3CCCCCC3)C2=S)cc1 (some centres undefined)	i	i	i	54	89	62	i
CN(C)CCCN(C(=O)CCSc1ccccc1)c1nc2cc3c(cc2s1)OCO3	i	i	i	91	i	56	49
Cc1c(C(=O)OC2CCCC2)[nH]c2c1C(=O)CC(c1ccco1)C2 (centres undefined)	i	i	i	i	i	50	82
Oc1ccccc1-c1cc(C(F)(F)C(F)F)nc(-c2ccccc2)n1	i	i	i	i	i	i	nt
c1ccc2c(c1)Nc1ccncc1S2	i	i	i	i	55	52	77
CN(C(=O)c1cccc(NC(=O)Cc2ccc(NC(=O)C3CCCN(C(=O)C4CCCCC4)C3)cc2)c1)C1CCC1 (centres undefined)	i	i	i	i	i	i	nt
COC(=O)c1c(C)[nH]c(C(=O)COc2ccc3ccc(=O)oc3c2)c1C	i	i	i	i	i	i	nt
COC(=O)N1C(=O)[C@@](c2ccccc2)(C2CCCCC2)N1C(=O)OC	i	i	i	84	73	66	49
CC(=O)c1ccc(OCC(=O)N(C2CCCCC2)C2CCS(=O)(=O)C2)cc1 (centres undefined)	i	i	i	i	i	i	nt
CC(C)c1ccc(/C=N/n2c(-c3ccccc3)n[nH]c2=S)cc1	i	i	i	i	i	i	nt
CCCCN(C(=O)CSc1nn(-c2ccc(F)cc2)c(=S)s1)c1c(N)n(CCCC)c(=O)[nH]c1=O	i	i	i	i	i	i	nt
CN1OC[C@@H]2CN[C@H](c3cccc(-c4ccc(C#N)cc4)c3)C[C@@H]21	i	i	i	i	i	i	nt
CCc1ccc([C@@H]2CC(=O)[C@@H]3CN(S(=O)(=O)c4ccccc4C)[C@H](c4ccc(Cl)cc4)C[C@@H]3N2S(=O)(=O)c2ccc(C)cc2)cc1	i	i	i	i	i	51	i
CSc1n[nH]c2nc3c(c(=O)n12)C1(CCCCC1)Cc1ccccc1-3	i	i	i	i	i	i	nt
C/C(=N/NC(=O)c1cc(-c2cccc([N+](=O)[O-])c2)n[nH]1)c1cccc(O)c1	i	i	i	i	i	57	i
Cc1ccc(NC(=O)Nc2cccc([N+](=O)[O-])c2)cc1F	i	i	i	i	79	65	52
C[C@H]1CN([C@@H](C)CO)C(=O)CCCn2nncc2CO[C@@H]1CN(C)S(=O)(=O)c1ccc(-n2cccn2)cc1	i	i	i	i	i	i	nt
Cc1ccc(CNc2ncnc3ccc(-c4ccc(CO)o4)cc23)o1	i	i	i	i	i	53	81
CCCCn1c(N)c(N(CC(C)C)C(=O)CSc2nnc(C)n2-c2ccccc2)c(=O)[nH]c1=O	i	i	i	i	i	i	nt
CC1CCCC(NC(=O)c2cccc(S(=O)(=O)N3CCCCC3)c2)C1C (centres undefined)	i	i	i	i	i	i	nt
CCOC(=O)c1ccc2c(c1)n(CC)c(/C=C/N(C)c1ccccc1)[n+]2CC	i	i	i	i	i	i	nt
COc1ccc(C(=O)OCC(=O)c2ccc3c(c2)NC(=O)CO3)cc1S(=O)(=O)N1CCOCC1	i	i	i	i	i	i	nt
CC1(O)CC(c2ccc(Cl)cc2)=NN1C(=O)c1ccc(Cl)cc1 (centres undefined)	i	i	i	i	i	58	76
SMILES	KKLEB cytotox	TROY NFkB inh	HIF-2a inh	Peg3 promoter	TWEAK-Fn14 inh	CF NFkB block	CF NFkB inh conf
CCCCC1(CO)C(=O)N(c2ccccc2)N(c2ccccc2)C1=O	i	i	i	i	i	i	nt
Cc1c(C(=O)OCC(C)C)[nH]c2c1C(=O)CC(c1ccco1)C2 (centres undefined)	i	i	i	i	i	51	53
CCOC(=O)Nc1nc(-c2ccccc2)c(C(=O)c2ccccc2)s1	i	i	i	i	i	53	77
CCc1nc(Cl)c(C#N)c2c1CCCC2	i	i	i	i	i	55	75
O=C(NCCc1c[nH]c2ccccc12)C(=O)NCC(c1ccco1)N1CCN(c2ccc(F)cc2)CC1 (centres undefined)	i	i	i	i	i	51	i
C=CCn1cc(C(=O)N2CCN(C)CC2)c(=O)c2cc(S(=O)(=O)N(CC)CC)ccc21	i	i	i	i	i	i	nt
Cc1onc(-c2ccccc2Cl)c1C(=O)Oc1cc(N)n(S(=O)(=O)c2ccc(F)cc2)n1	i	i	i	i	i	62	i
COc1cccc(/C=N/n2c(N)c(S(=O)(=O)c3cccs3)c3nc4ccccc4nc32)c1OC	i	i	i	i	i	54	i
Brc1cccc(CSc2nnc(-c3ccncc3)o2)c1	i	i	i	i	62	59	69
Oc1cc(NCc2ccc(F)cc2)cc2cccnc12	i	i	i	i	i	51	i
O=C1C(=Cc2ccccc2[N+](=O)[O-])Cc2ccccc21	i	i	i	100	95	89	85
CCCc1nc(Cl)c(C#N)c2c1CCCC2	i	i	i	i	i	68	76
CCCCc1ccc(-c2ccc(Br)cc2)nc1	i	i	i	i	i	i	nt
CC(C)=CCc1cc(-c2oc3cc(O)cc(O)c3c(=O)c2O)ccc1O	i	i	i	i	i	i	nt
CCCN(CC(=O)Nc1ccccc1OC)C(=O)c1cc(-c2ccccc2)nn1-c1ccccc1	i	i	i	i	i	i	nt
Cc1ccc2oc(=O)c3cnn(CC(=O)Nc4cc(-c5cccc(F)c5)no4)c3c2c1	i	i	i	i	i	53	i
CCOc1ccccc1CN1CCNC(=O)C1CC(=O)NC1CCCCCCC1 (centres undefined)	i	i	i	i	i	i	nt
Cc1ccc(S(=O)(=O)N2[C@@H](CO)CO[C@H]2CC(=O)c2cccs2)cc1	nt	nt	i	nt	nt	nt	nt

Assay outcomes (PubChem)
